# An excerpt weighted towards active compounds, which were near 1.6% of everything screened.
# KCNQ2 pot = enhances the rat KCNQ2 potassium channel; O88943; CHO-K1 KCNQ2, FluxOR thallium flux fluorescence; active compounds read high; B-score at 10 µM; 310,000 tested, 0.54% active; AID 2239;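 active means fluorescence ratio B-score at least 3 SD of library B-scores, with initial fluorescence B-score within 3 of them, cut at about 5.3 in these data; same plate scores as AID 2156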;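 further: B-score of peak minus minimum over baseline fluorescence ratio after K+ and Tl+ stimulus; positive B-score means potentiation of KCNQ2 with more thallium influx and brighter signal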
# KCNQ2 inh = KCNQ2 (rat) channel inhibition | O88943 | CHO-K1 KCNQ2, FluxOR thallium flux, 20 min; active compounds read low | B-score at 10 µM | 310,000 tested, 1.1% active;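 active means fluorescence ratio B-score at most minus 3 library SDs, with starting brightness B-score within 2 library SDs, cut at about -5.5 in these data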
# Hits are given with their value; n = inactive; x = no result given.
SMILES,KCNQ2 pot,KCNQ2 inh
O=C(NCC1CCN(Cc2ccc(F)cc2)CC1)C1CCCN(c2ncnc3c2nc2n3CCCCC2)C1 (stereo not given),x,n
CSCCC(NS(=O)(=O)c1ccc(C)cc1)C(=O)Nc1ccc(C)cn1 (stereo not given),n,n
C/C(=N\NC(=S)NCCc1ccccc1)c1ccc(O)cc1O,n,n
COc1ccc(C(=O)Nc2ccnn2C2CCN(C(=O)c3cccnc3)CC2)cc1,n,n
CSC(=S)N/N=C/c1ccc(N(C)C)cc1,n,n
COc1cccc(N2CCN(c3ncnc4c3[nH]c3ccccc34)CC2C)c1 (stereo not given),n,-11
Cc1cc(S(=O)(=O)Nc2ccc3ccccc3c2)c(C)s1,n,n
O=C(NC(=S)Nc1nc(-c2ccccc2)cs1)c1cccs1,7.9,n
Cc1c(N2C(=O)/C(=C/c3ccccc3)SC2=S)c(=O)n(-c2ccccc2)n1C,n,n
CC1(C)Cc2c(C#N)c(NCC3CCCO3)nc(-c3ccco3)c2CO1 (stereo not given),x,n
O=C(COc1ccccc1)NC(NC(=S)Nc1ccccc1O)C(Cl)(Cl)Cl (stereo not given),n,-6.2
O=[N+]([O-])c1cccc(/C=C/c2nc3ccc([N+](=O)[O-])cc3[nH]2)c1,n,-8.1
Fc1cccc(Cn2ccc(-c3ccc4c(c3)OCO4)n2)c1,x,n
O=C(COc1cccc(C(F)(F)F)c1)NCC(c1ccco1)N1CCCCC1 (stereo not given),n,-5.6
CCOC(=O)/C(=C\c1cccnc1)C(=O)c1cc(C(C)=O)c(Nc2ccccc2)s1,x,n
CCCn1c(SCC(=O)NC2CCCC2)nnc1-c1cccnc1,x,n
CCCCN(C)CCNC(=O)Cn1ncc2c(=O)oc3ccc(C)cc3c21,n,n
Cn1c(SCC(=O)O)nnc1-c1ccc2ncccc2c1,x,n
CC1(c2nnc(Cc3ccccc3)o2)CC(c2cccc(F)c2)=NO1 (stereo not given),n,n
O=C(c1ccc(Cl)c(Cl)c1)N1CCC(=O)N(C(COCc2ccc(Cl)cc2)Cc2ccccc2)CC1 (stereo not given),n,-5.9
O=C(O)c1cc2ccccc2cc1Nc1ccccc1,n,n
Cc1cccc(S(=O)(=O)N(CC(=O)Nc2ccccc2C)Cc2ccco2)c1,n,-5.84
NC(=O)Nc1ccc(C(=O)OCC(=O)NC2CCCCC2)cc1,n,n
COC(=O)c1cn(NC(=O)Cc2ccccc2OC)c(=O)c2ccccc12,x,n
C=CCNC(=O)c1onc(CSc2ccccn2)c1C(=O)NCC=C,n,n
SMILES,KCNQ2 pot,KCNQ2 inh
C/C(CCC(=O)O)=N/Nc1ccc([N+](=O)[O-])cc1[N+](=O)[O-],n,n
O=C(NC(=S)N1CCN(Cc2ccc3c(c2)OCO3)CC1)c1ccc(Cl)cc1,8.9,n
C=CCN(c1nc(C)cc(OC)n1)S(=O)(=O)c1ccc(C)cc1,x,n
COC(=O)c1ccc(CC(=O)c2ccc(O)cc2O)o1,n,-5.8
COc1ccc(OC)c(-c2cc(C(=O)NC3CCCC3)c3ccccc3n2)c1,n,-6.1
COc1ccc(N(CC(=O)NC2CCCC2)C(=O)CCC(=O)Nc2nc(C)cs2)cc1OC,n,n
COC(=O)c1cc(S(=O)(=O)N2CCC(c3cc(OC)ccc3OC)C2)c[nH]1 (stereo not given),n,n
O=C(OCc1ccccc1)c1cccc(-c2nnc(-c3ccccc3)o2)c1,n,-6.3
COc1cc(/C=C/C(=O)NCc2ccccn2)cc(OC)c1OC,n,n
COc1ccc(/C=C(/C(=O)Nc2ccccc2C(=O)NC(C)C)c2ccccc2)cc1,n,-7.9
CC1CCCCN1C(=O)CN1CCC(c2nc3ccc(Cl)cc3[nH]2)CC1 (stereo not given),x,n
O=C(O)COc1c(-c2ccco2)oc2ccccc2c1=O,n,n
Cc1ccc(C(=O)NC(=S)Nc2ccccc2N2CCOCC2)cc1C,n,-6.1
O=C(Oc1ccc(Br)cc1C(=S)N1CCOCC1)c1ccccc1,x,n
CN1CCN(Cc2c(O)ccc3occ(C(=O)c4ccccc4)c23)CC1,n,n
O=C(COC(=O)C1=COCCO1)NC1CCCCC1,n,n
Cc1cc(-c2ccc(S(=O)(=O)N(C)c3ccc(C)c(C)c3)s2)on1,n,-6.7
O=[N+]([O-])c1ccccc1CNC(Cc1ccccc1)c1ccccc1 (stereo not given),x,n
Cn1cccc1Cc1nnc(SCC(=O)NCc2ccco2)n1-c1ccc(F)cc1,n,n
O=C(c1ccc([N+](=O)[O-])s1)N1CCN(c2ccc(C(F)(F)F)cn2)CC1,x,n
Cc1cc(=O)oc(C)c1C(=O)Nc1cccc(F)c1,x,n
CN(C(=O)c1cccc(C(F)(F)F)c1)C1CCCc2ccccc21 (stereo not given),n,-5.77
Cc1ccccc1CSCCNC(=O)CSCc1ccc([N+](=O)[O-])cc1,n,-6.4
O=C(COc1ccc(Br)cc1Cl)NC1CCCCC1,n,n

# Assay outcomes as filed in PubChem.
